According to PubChem BioAssay AID504333 (National Center for Advancing Translational Sciences (NCATS), 2011):
Screen size: about 360,000 compounds; about 16,000 (4.4%) were called active. Roughly 9% stayed inconclusive and do not appear here. This is one part of a sample in which actives are shown more often than they occur. Calls follow the shape of the dose curve; as a rule, active = well fitted inhibition curve with a large enough effect; inconclusive = small, poorly fitted or top-dose-only effect; inactive = no such curve, though single readings can be large or run the other way.

Each compound was assayed against Bromodomain adjacent to zinc finger domain protein 2B (Homo sapiens) (UniProt Q9UIF8) (assay: qHTS Assay for Inhibitors of BAZ2B). Settings: AlphaScreen BAZ2B-H3K14Ac peptide displacement; series mostly up to 114 µM; activity change, negative = inhibition: at the top concentration.
Chain of Bromodomain adjacent to zinc finger domain protein 2B (Homo sapiens) (Q9UIF8 whole entry, looked up, the tested form may be a part): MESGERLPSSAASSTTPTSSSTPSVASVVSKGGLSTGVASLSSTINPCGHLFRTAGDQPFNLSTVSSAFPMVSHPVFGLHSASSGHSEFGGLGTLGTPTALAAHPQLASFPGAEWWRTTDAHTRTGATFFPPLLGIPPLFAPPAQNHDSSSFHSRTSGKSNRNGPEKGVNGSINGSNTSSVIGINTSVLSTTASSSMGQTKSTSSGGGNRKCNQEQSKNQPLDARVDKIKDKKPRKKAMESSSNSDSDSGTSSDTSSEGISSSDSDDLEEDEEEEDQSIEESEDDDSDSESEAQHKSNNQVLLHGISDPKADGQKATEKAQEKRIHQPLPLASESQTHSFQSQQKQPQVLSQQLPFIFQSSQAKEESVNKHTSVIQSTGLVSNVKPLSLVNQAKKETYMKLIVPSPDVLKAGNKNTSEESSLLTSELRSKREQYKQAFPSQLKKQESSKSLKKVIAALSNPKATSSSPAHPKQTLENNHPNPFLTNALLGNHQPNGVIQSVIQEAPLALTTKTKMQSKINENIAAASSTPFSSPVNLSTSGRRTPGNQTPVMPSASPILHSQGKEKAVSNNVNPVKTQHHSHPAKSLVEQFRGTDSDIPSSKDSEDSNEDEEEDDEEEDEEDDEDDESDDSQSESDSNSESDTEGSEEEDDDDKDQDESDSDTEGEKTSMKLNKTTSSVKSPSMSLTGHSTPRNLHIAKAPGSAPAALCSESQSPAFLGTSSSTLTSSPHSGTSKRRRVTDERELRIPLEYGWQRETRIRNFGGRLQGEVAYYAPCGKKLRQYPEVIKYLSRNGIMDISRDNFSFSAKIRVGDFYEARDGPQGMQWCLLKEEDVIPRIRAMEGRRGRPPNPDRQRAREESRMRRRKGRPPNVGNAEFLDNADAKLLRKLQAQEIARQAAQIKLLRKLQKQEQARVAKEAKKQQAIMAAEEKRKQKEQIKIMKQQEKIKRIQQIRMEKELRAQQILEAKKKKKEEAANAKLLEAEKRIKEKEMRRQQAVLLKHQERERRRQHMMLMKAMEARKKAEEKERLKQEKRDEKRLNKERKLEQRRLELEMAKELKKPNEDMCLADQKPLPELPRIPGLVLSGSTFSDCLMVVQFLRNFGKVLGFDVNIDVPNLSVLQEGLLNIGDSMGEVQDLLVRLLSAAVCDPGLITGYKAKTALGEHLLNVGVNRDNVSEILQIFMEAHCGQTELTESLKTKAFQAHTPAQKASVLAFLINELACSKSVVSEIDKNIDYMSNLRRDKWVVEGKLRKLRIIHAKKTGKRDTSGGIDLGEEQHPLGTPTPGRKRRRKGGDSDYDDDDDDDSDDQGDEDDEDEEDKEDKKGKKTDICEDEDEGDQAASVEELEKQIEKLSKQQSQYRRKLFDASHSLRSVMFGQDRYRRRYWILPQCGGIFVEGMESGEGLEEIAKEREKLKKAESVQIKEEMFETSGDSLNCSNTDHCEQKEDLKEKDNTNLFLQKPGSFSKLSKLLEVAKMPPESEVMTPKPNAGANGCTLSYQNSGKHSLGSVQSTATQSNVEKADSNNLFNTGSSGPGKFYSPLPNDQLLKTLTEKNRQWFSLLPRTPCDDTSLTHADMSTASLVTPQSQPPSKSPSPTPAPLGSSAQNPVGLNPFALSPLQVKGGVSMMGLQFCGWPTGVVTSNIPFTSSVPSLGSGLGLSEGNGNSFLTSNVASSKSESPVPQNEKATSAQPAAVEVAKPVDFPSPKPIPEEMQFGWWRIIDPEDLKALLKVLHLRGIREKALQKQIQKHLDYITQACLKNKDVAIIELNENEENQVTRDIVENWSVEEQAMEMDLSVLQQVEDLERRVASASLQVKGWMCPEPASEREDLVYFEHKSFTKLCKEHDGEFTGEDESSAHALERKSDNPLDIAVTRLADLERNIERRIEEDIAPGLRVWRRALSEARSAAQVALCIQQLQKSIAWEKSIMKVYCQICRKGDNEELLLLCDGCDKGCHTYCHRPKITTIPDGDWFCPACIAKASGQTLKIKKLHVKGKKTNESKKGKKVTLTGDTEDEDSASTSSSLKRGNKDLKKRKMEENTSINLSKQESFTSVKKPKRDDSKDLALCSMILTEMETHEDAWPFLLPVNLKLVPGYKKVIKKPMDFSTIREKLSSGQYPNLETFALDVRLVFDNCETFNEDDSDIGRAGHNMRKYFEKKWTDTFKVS
Source text: BAZ2B (bromodomain adjacent to zinc finger domain, 2B) belongs to a family of ubiquitously expressed bromodomain containing proteins, which biological function has not yet been elucidated. […] The interaction of BAZ2B with ISWI mediated by the BAZ1 motif has recently been described. […] The protocol is based on the AlphaScreen (PerkinElmer) displacement assay developed by NCGC [5], but uses the peptide ligand Biot-H3K14Ac, a high affinity binding partner for BAZ2B, in an AlphaScreen format. Although AlphaScreen has significant advantages with its utility in a variety of epigenetic target assays, the primary screening data provided in this deposition should be used with caution due to the prevalence of screening artifacts. The top compound concentration tested was 110uM in this assay, which increases number of actives and potential artifacts. An AlphaScreen counterscreen is highly recommended to be run against any putative actives to eliminate non-specific artifacts. Alternatively, one can use other AlphaScreen assays in PubChem to filter out promiscuous hits. Eberharter, A. et al. ACF1 improves the effectiveness of nucleosome mobilization by ISWI through PHD-histone contacts. The EMBO journal 23, 4029-4039. 2004. PMID: 15457208 [2] Jones, M.H. et al. A novel family of bromodomain genes. Genomics 63, 40-45. 2000. PMID: 10662543 [3] Yasgar, et al. Compound Management for Quantitative High-Throughput Screening. JALA. 2008 Apr;13(2):79-89. PMID: 18496600 [4] Inglese, et al. Quantitative high-throughput screening: a titration-based approach that efficiently identifies biological activities in large chemical libraries. Proc Natl Acad Sci. 1;103(31):11473-8. 2006. PMID: 16864780 [5] Quinn et al. A chemiluminescence-based method for identification of histone lysine methyltransferase inhibitors. Mol Biosyst 6(5): 782-8. 2010. PMID: 20567762 [6] Baell,Holloway. New substructure filters for removal of pan assay interference compounds (PAINS) from screening libraries and for their exclusion in bioassays. J Med Chem. 53(7):2719-40. 2010. PMID: 20131845 NIH Molecular Libraries Probe Production Network [MLPCN] NIH Chemical Genomics Center [NCGC] Structural Genomics Consortium (SGC) NIH Grant: 5U54 MH084681-02
To each well of a 1,536w plate, 2ul of BAZ2B protein (final 50nM) and 1ul biotinylated histone peptide acetylated at Lys14 [b-H3(5-23)K14Ac] (final 50nM) were added in 1x PBS buffer, pH 7.4, containing 0.01% Tween-20, using a nanoliter dispenser. Formation of a protein-peptide complex proceeded at room temperature for 30 min. A Kalypsys pin-tool was employed to transfer 23 nL of library compound solution in DMSO to each well. Following a 30 min incubation of the protein-peptide complex with compounds at room temperature, a mixture of 40 ug/mL each streptavidin-coated donor and nickel chelate acceptor AlphaScreen beads (final 10 ug/mL) were added in a 1ul dispense for a final volume of 4ul. A brief centrifugation followed (1000rpm, 1 min) and were then incubated protected from the light for 20 min at room temperature. Plates were read on an EnVision multilabel plate reader using the 1,536 plate HTS AlphaScreen aperture (excitation time 80 ms, measurement time 240 ms).
% is scaled to controls: 0 for no effect and ±100 for the full control effect; potency is read from the fitted curve at half-maximal effect.
Also: nearly all actives have a fitted effect of over 60% in size.

Activity change, negative = inhibition, inactive:
CCCNC(=O)C1CCC(Cn2c(=O)c3sccc3n(Cc3ccccc3F)c2=O)CC1 (stereo unspecified) -3.32%
COc1ccccc1CN1CCC(CNC(=O)c2cnn(-c3ccccc3Cl)c2C2CCN(C(=O)OC(C)(C)C)CC2)CC1 -2.36% [at 57.1 µM]
CC1CCC(NC(=O)CNC(=O)c2ccc3ccccc3c2)CC1 (stereo unspecified) -25.2%
O=C(Nc1ccccc1-c1ccccc1)c1ccccc1[N+](=O)[O-] -5.53%
COc1ccc(NC(=O)CSC2=Nc3ccccc3C3=NC(CC(=O)NCc4ccccc4OC)C(=O)N23)cc1Cl (stereo unspecified) 3.52%
CCCCOc1ccc(Cn2c(=O)oc3ccc(C)cc32)cc1OC 71.6%
O=C(O)c1ccc2c(c1)C(=O)N(NC(=O)c1ccc(O)cc1)C2=O -2.56%
O=c1oc2c(CN3CCCCC3)c(O)ccc2c2c1CCCCC2 -12.4%
O=C(Nc1ccc(-c2nc3cc(NC(=O)c4ccccc4Cl)ccc3o2)cc1)c1ccccc1Cl 10.3%
Cc1ccc2oc3c(c(=O)c2c1)C(c1ccc(O)cc1)N(Cc1ccc2c(c1)OCO2)C3=O (stereo unspecified) -0.588%
COc1cccc(Cn2c(SCc3ccc(C(=O)N4CCCCC4)cc3)nc3ccncc32)c1 -11.2%
COC(=O)c1cnc(N2CCN(c3ccccc3OC)CC2)c2ccccc12 42.6%
Cc1ccccc1Cn1nc(C)c(NC(=O)c2cc(-c3ccc(F)cc3)on2)c1C 2.54%
COc1ccc(S(=O)(=O)c2c(Nc3cccc(Cl)c3)sc(C(=O)c3ccccc3)c2N)cc1 -20.4%
COCCCn1c(SCC(=O)Nc2ccccc2)nnc1-c1ccncc1 2.13%
CC(=O)Nc1cccc(/C(C)=N/NC(=O)c2c(-c3ccccc3Cl)noc2C)c1 5.83%
Fc1ccc(-c2nc(Nc3cccc(Cl)c3)nc3c2COc2ccccc2-3)cc1 -17.8%
COc1ccccc1C(=O)NCCn1cc(SCc2ccccc2Cl)c2ccccc21 -19.3%
Cc1cccc(NC(=O)c2cc3c(C)nn(-c4ccccc4)c3s2)c1 5.11%
CSc1ccccc1NC(=O)CCS(=O)(=O)c1nc(-c2cccs2)cc(C(F)(F)F)n1 1.68%
CCc1ccc(NC(=O)CN2C(=O)CCSc3ccc(S(=O)(=O)N4CCCC4)cc32)cc1 -4.59%
CCOC(=O)c1c(NC(=O)c2ccc(S(=O)(=O)N3CCCC(C)C3)cc2)sc2c1CCN(C(C)C)C2 (stereo unspecified) 1.44%
CSc1ncc(C(=O)NCc2ccccc2Cl)c(C(F)(F)F)n1 12.8%
COc1cccc(NC(=O)CN(C)C(=O)/C=C/c2cn(-c3ccccc3)nc2-c2cccs2)c1 -36.5%
COc1ccc(Cn2ccn(Cc3cccc(OC)c3)c(=O)c2=O)cc1 -26.1%
CC(NC(=O)c1cc(Sc2ccc(F)cc2F)nc2ccccc12)c1ccccc1 (stereo unspecified) 1.71%
O=C(NCc1cccnc1)c1cn(-c2ccccc2)nc1-c1cccs1 5.33%
CC1Cc2cc(S(=O)(=O)CCC(=O)NCc3ccc(Cl)cc3)ccc2N1C(=O)C1CC1 (stereo unspecified) -0.78%
COc1cc(C(=O)N2CCN(c3ccc(Nc4ccc(C)cc4)nn3)CC2)cc(OC)c1OC -18.6%
Cc1cc(C)nc(N/N=C/c2ccc([N+](=O)[O-])o2)n1 -25.2%
CCN(Cc1ccccc1)Cc1c(O)ccc2c(=O)c(-c3ccc(Cl)cc3Cl)coc12 -1.44%
O=C(CNC(=O)c1ccc(F)cc1)c1ccccc1 11.6%
CSc1ccccc1-c1nnc(NC(=O)c2ccc3c(c2)OCCO3)o1 -2.66%
Brc1ccc2c(c1)NC(c1cccnc1)=NC(c1ccccc1)=N2 -2.3%
CCc1cccc(NC(=O)CSc2nccn2C)c1 -37.7%
O=C(NCc1ccccc1Cl)c1cccn1-c1nnc(N2CCCCC2)s1 -15%
COc1cc(CN2CCC(C(N)=O)CC2)ccc1OCc1ccccc1 -14.9%
COc1cc(C(=O)N(Cc2ccc(N(C)C)cc2)C2CCS(=O)(=O)C2)cc(OC)c1OC (stereo unspecified) -22.1%
Cn1c(Nc2ccccc2)cc(=O)n(C)c1=O 5.28%

Potency, active:
Clc1ccccc1CSc1nnc(-c2ccco2)c(-c2ccco2)n1 14.1 µM
COc1ccc(Cl)cc1NC(=O)CCS(=O)(=O)c1ccc(Br)cc1 8.91 µM
COc1ccccc1CN1CCN(Cc2cc(OC)c(OC)cc2OC)CC1 50.1 µM
O=C(NNS(=O)(=O)c1ccc(F)cc1)c1cnccn1 79.4 µM
O=C(Nc1ccc(-n2ccnc2P(=O)(O)c2ccccc2)cc1)c1ccccc1Br 44.7 µM
CN(C)CCCn1c(SCc2ccc(Cl)cc2)nnc1-c1ccncc1 56.2 µM
CS(=O)(=O)c1ccc2c(c1)SC1=NC(=O)/C(=C/c3ccco3)C(=N)N12 50.1 µM
CCN1CCN(C(c2cccnc2)c2cc(Cl)c3cccnc3c2O)CC1 (stereo unspecified) 11.2 µM
CN(C(=O)COC(=O)c1cc(-c2ccco2)nc2ccccc12)C1CCS(=O)(=O)C1 (stereo unspecified) 39.8 µM
O=S(=O)(c1cccc2nonc12)N1CCN(c2cccc(Cl)c2)CC1 50.1 µM
COc1cc(/C=C2/C(=O)NN(c3cccc(Cl)c3)C2=O)cc(Br)c1O 39.8 µM
O=C(CSc1nc2ccccc2c(=O)[nH]1)Nc1nc(-c2ccc(Br)cc2)cs1 79.4 µM
